# Assay outcomes deposited in PubChem BioAssay by National Center for Advancing Translational Sciences (NCATS).
# Apoferritin bind: candidate novel general anesthetic via apoferritin binding. P02791. apoferritin/1-aminoanthracene competitive binding, fluorescence. Potency, µM (series often up to 77.5 µM), for the others: at the top dose activity change, negative = displacement, actives largely listed as inhibitors. 0.074% of 350,000 active. AID 485281; also: potency is read from the fitted curve at half-maximal effect; % is scaled to controls: 0 for no effect and ±100 for the full control effect; nearly all actives have a fitted effect of over 20% in size
# Target sequence (P02791 2-175 limits assumed): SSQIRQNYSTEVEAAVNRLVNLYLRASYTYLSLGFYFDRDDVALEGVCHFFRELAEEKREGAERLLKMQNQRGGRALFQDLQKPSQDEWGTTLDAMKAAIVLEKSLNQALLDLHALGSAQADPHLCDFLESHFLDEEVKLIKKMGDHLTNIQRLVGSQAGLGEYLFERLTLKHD
#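 Apoferritin-based anesthetic binding model; compound displacement of fluorescent 1-AMA measured as endpoint fluorescence after 10 minutes at room temperature, scaled to free-ligand and complex controls.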
# IDH1 R132H inh: inhibitors of human mutant IDH1 R132H | O75874 | IDH1-R132H enzyme, NADPH consumption, diaphorase/resazurin fluorescence | Potency, µM (series often up to 76.6 µM), without a hit: at the top dose activity change, negative = inhibition, most hits filed as inhibitors | 0.093% of 390,000 active | AID 602179; also: potency is read from the fitted curve at half-maximal effect; % is scaled to controls: 0 for no effect and ±100 for the full control effect; nearly all actives have a fitted effect of over 65% in size
# Target sequence (O75874 whole entry R132H, stated change not applied): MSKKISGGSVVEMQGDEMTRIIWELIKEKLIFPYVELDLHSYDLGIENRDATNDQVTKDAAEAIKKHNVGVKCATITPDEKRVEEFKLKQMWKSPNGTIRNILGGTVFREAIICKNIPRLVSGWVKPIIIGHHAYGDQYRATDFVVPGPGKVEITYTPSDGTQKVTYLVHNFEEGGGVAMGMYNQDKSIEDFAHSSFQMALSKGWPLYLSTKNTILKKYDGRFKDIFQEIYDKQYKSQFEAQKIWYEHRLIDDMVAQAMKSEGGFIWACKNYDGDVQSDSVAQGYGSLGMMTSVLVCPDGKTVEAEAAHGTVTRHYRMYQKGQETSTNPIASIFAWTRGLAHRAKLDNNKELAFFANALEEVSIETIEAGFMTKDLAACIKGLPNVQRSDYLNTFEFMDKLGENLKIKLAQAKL
#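 IDH1-R132H (0.5 ug/mL) preincubated 30 min with compound, then NADPH (0.016 mM) and alpha-KG (2 mM) added; 80 min at RT, pH 7.5. Remaining NADPH coupled via diaphorase/resazurin to fluorescence (540/590 nm); concentration-response curves normalized to no-enzyme control.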
# Giardia kill: kills Giardia lamblia. Giardia lamblia trophozoite viability. activity change, % at 7.66 µM, hits read low. 0.15% of 340,000 active. AID 540267; in the data active = activity change below about -80%; inconclusive = between about -30% and that limit;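 also: parasites exposed to compound for two days anaerobically before the ATP read; % is scaled to controls: 0 for no effect and ±100 for the full control effect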
#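 Media and compound were dispensed first, then trophozoites at 100 cells/well; plates sat 48 hrs at 37 deg C without oxygen before ATP luminescence reagent was added and read after 15-30 min at room temperature.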
# Nrf2 ARE act: activates Nrf2 signaling; AREc32 ARE-luciferase reporter (MCF7-derived line), luminescence, 24 h; Potency, µM (doses to about 46.1 µM), for inactives: at the top dose activation, hits mostly activators; 0.31% of 410,000 active; AID 624171; also: potency is read from the fitted curve at half-maximal effect; % of control where 0% means no effect; nearly all actives have a fitted effect of over 65% in size
#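 ARE-driven firefly luciferase activity in AREc32 cells measured after a 24 hr compound exposure at 37 deg C, using Steady-Glo reagent and a 30 min room-temperature hold.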
# Nrf2 block: blocks Nrf2 signaling; A549 ARE-Fluc reporter, luciferase luminescence, 18-24 h; Potency, µM (highest dose often 46 µM), without a hit: at the highest dose activity change, negative = inhibition, hits mostly inhibitors; 2.1% of 360,000 active; also: potency is read from the fitted curve at half-maximal effect; % is scaled to controls: 0 for no effect and ±100 for the full control effect; nearly all actives have a fitted effect of over 60% in size
#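 Cells were seeded and rested 2 h, then exposed to compounds for 18-24 h. CellTiter-Fluor was read first as a viability measure. BugLite was added 15 min before the final luminescent read of ARE-luciferase activity in A549 cells.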
# A549 tox: kills or reduces viability of A549 cells in Nrf2 counter-screen | A549 ARE-Fluc cells, CellTiter-Fluor viability, 18-24 h | Potency, µM (doses to about 46 µM), without a hit: at the highest dose activity change, negative = cytotoxicity, usual class: inhibitors | 0.16% of 390,000 active; also: potency is read from the fitted curve at half-maximal effect; % is scaled to controls: 0 for no effect and ±100 for the full control effect
#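 Cytotoxicity counterscreen: CellTiter-Fluor fluorescence was measured in A549 ARE_Fluc cells after 18-24 h of compound exposure in a concentration series. The subsequent BugLite luminescent read reports ARE-luciferase activity.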
# The depositor's hits bear a star; ? = inconclusive; / = no result given; [ ] = another dose, or the depositor's remark. Compounds with a hit are over-represented: about 2.3% of the library has one in this group of screens. Unless noted, calls follow the shape of the dose curve; as a rule, active = well fitted curve in the direction sought with a large enough effect; inconclusive = small, poorly fitted or top-dose-only effect, or another doubt; inactive = no such curve, though single readings can be large; an effect the other way counts as inactive or inconclusive.
SMILES,Apoferritin bind,IDH1 R132H inh,Giardia kill,Nrf2 ARE act,Nrf2 block,A549 tox
CCOC(=O)c1cnc2c(ccc3ccccc32)c1Nc1cccc(OC)c1,-10%,-13%,/,-1%,10%,-7%
CCn1nnc(NC(=O)c2ccc([N+](=O)[O-])o2)n1,-4%,3%,-103*,?,-14%,5%
C=C(C)CNC(=S)N/N=C/c1ccco1,-6%,0%,-12,11µM*,9%,-1%
CCOC(=O)C(=CNc1cc(C)nn1-c1ccc(C)cc1)C(=O)OCC,-22%,4%,19,0%,?,-19%
CC(NC(=O)COC(=O)c1c[nH]c2ccccc12)c1ccccc1 (stereo unspecified),/,-5%,32,2%,21µM*,-17%
CCOC(=O)CSc1nc2cc(S(=O)(=O)Nc3ccccc3OC)ccc2o1,-18%,3%,-22,-1%,9%,-5%
O=C(c1ccccc1)N1CCN(c2ncnc3sc4c(c23)CCC4)CC1,-10%,-10%,9,1%,16µM*,-4%
c1coc(CNc2ncnc3c2[nH]c2ccccc23)c1,/,/,-3,/,16µM*,-3%
O=C(NCCc1nc2ccccc2n1CCOc1ccccc1)C1CCCCC1,/,/,60,/,26µM*,?
Cc1ccc(-n2nc3c(=O)n(CC(=O)NCCCc4ccccc4)nc(C)c3c2C)cc1,-28%,-6%,2,0%,?,-5%
O=C(NCC(c1cccnc1)N1CCc2ccccc21)c1cccc(F)c1 (stereo unspecified),-1%,20%,/,3%,?,-3%
CC(=O)N1CCc2c(sc3c2c(=O)n(CCc2ccccc2)c(=O)n3Cc2ccc(Cl)cc2)C1,-3%,5%,/,0%,?,-23%
O=C(NC(NC(=S)Nc1cccc(Cl)c1)C(Cl)(Cl)Cl)OCc1ccccc1 (stereo unspecified),-20%,-2%,-7,3%,16µM*,?
COc1ccc(-n2nc([N+](=O)[O-])c(=NC3CCN(Cc4ccccc4)CC3)n2O)cc1,-10%,9%,-82*,4%,?,?
COc1ccc(NC(=O)Cn2nnc(-c3ccccc3NS(=O)(=O)c3ccccc3)n2)cc1,3%,11%,13,0%,21µM*,-13%
COc1ccc(-c2ccc(C(C)=O)cc2)cc1[C@H]1[C@@H]2C=CCC[C@@]2(C)C(=O)N1Cc1ccccc1,-13%,-15%,-1,3%,21µM*,-14%
CCCc1cc(=O)[nH]c(SCC(=O)Nc2sc(C(N)=O)c(C)c2C(=O)OCCOC)n1,/,-3%,-2,-1%,5.2µM*,-3%
CCOc1ccc(C(c2c(O)cc(C)n(CCOC)c2=O)N2CCN(c3ccc(F)cc3)CC2)cc1 (stereo unspecified),-10%,4%,/,-1%,/,-1%
COc1ccc(OC)c(-c2csc(NC(=O)Cc3ccc(OC)c(OC)c3)n2)c1,-6%,10%,16,2%,?,?
COc1cc(NC(=O)COc2cccc3c2OC(C)(C)C3)cc(OC)c1OC,/,20%,-10,0%,10µM*,-13%
COc1cccc(N=c2oc3ccccc3cc2-c2nc3ccccc3[nH]2)c1,105%,5%,?,13%,?,-2%
CCOC(=O)C1=C(CS(=O)(=O)c2ccc(C)cc2)NC(=O)NC1c1ccc(O)c(OC)c1 (stereo unspecified),0%,3%,14,0%,1%,-4%
CCC(=O)N1CCc2cc(Br)cc(S(=O)(=O)N3CCC(C(=O)Nc4ccc(OC)cc4)CC3)c21,5%,15%,/,4%,/,4%
Cc1sc(NC(=O)Cc2ccc3c(c2)OCO3)nc1-c1ccc2c(c1)CCN2C(=O)c1ccccc1F,3%,8%,15,3%,?,2%
CC1C(=O)N(Cc2ccccc2F)c2ccccc2N1C(=O)c1c(F)cccc1F (stereo unspecified),-11%,8%,20,0%,?,1%
SMILES,Apoferritin bind,IDH1 R132H inh,Giardia kill,Nrf2 ARE act,Nrf2 block,A549 tox
CCC1(OC(=O)CN(C)C)C(=O)OCc2c1cc1n(c2=O)Cc2cc3c(N)cccc3nc2-1 (stereo unspecified),/,5%,10,-1%,0.65µM*,?
CCc1ccc(NC(=O)c2cnn3c(C)cc(C)nc23)cc1,/,/,/,/,?,14%
C=CCNc1nc2c(c(=O)n(C)c(=O)n2C)n1CCCCCC,0%,8%,4,3%,4.1µM*,-22%
CCOC(=O)c1ccc(N2C(=O)c3[nH]nc(-c4ccc(OCC)cc4)c3C2c2cccs2)cc1 (stereo unspecified),-7%,-5%,/,5%,18µM*,-21%
CC(=O)N1c2c(cc(Br)cc2S(=O)(=O)N2CCN(c3ccccc3F)CC2)CC1C (stereo unspecified),7%,-1%,-7,-1%,23µM*,-7%
COc1ccccc1Cn1c(CNS(=O)(=O)c2ccc3c(c2)CCCC3)nc2cccnc21,-13%,-2%,/,5%,/,-1%
Cc1ccc(C)c(N2CCN(CCCNC(=O)c3cnn(-c4ccccc4Cl)c3C3CCN(C(=O)OC(C)(C)C)CC3)CC2)c1,?,7%,/,5%,?,?
CC1(COS(N)(=O)=O)CCCCC1,5.6µM*,2%,22,-1%,5%,-1%
CCC1CCCCN1S(=O)(=O)c1ccc(C(=O)Nc2nnc(C3CC3)o2)cc1 (stereo unspecified),-22%,-14%,-2,-1%,?,-4%
O=C(CCS(=O)(=O)c1cc2c3c(c1)CCN3C(=O)CC2)NCc1ccc(F)cc1,-4%,-21%,/,0%,0%,4%
Cc1c(C(=O)N2CCc3ccccc3C2)sc2nc(-c3ccccc3)cn12,-6%,3%,2,3%,-12%,3%[1.84 µM]
NCCCCCCNc1nc2c(N)ncnc2n1[C@@H]1O[C@@H]2COP(=O)(O)O[C@H]2[C@H]1O,0%,/,/,/,/,/
Cc1ccc2cc3c(NC(=O)c4ccco4)nn(C)c3nc2c1,80%,1%,20,3.2µM*,?,2%
COc1ccc(-c2ccccc2[C@H]2[C@@H]3C=CC[C@@H](C)[C@@H]3C(=O)N2Cc2ccccc2)cc1,115%[110 µM],-2%,17,3%,18µM*,?
O=C(O)CCCCCN1C(=O)/C(=C\c2cn(-c3ccccc3)nc2-c2cccs2)SC1=S,-17%,?,-8,15%,?,?
